Reference: PubChem BioAssay AID463173 (ICCB-Longwood Screening Facility, Harvard Medical School, 2010)
Several values for one entry are separate records, joined by “and”; a condition that tells them apart may be missing. Identical values can stand only once. About 4,300 (8.3%) of roughly 52,000 compounds were called active. Cut-off read from the data, not from the text of the source: active = survival mostly below about 52% (no sharp cut-off); inactive = mostly above about 56%. Only a selection was taken, and actives are over-represented in it overall. More than one record can exist for a structure, and the calls need not agree.

Tested on: DeltatarO mutant
Experiment: growth inhibition of S. aureus wild type versus tarO mutant, primary screen, teichoic acid synthesis inhibitors, RN4220, OD600 (AID 463173)
Conditions: OD600, 18 h, stronger effect = lower value, screened at 18.75 µg/mL (by protocol)

SMILES	survival
Cc1cc(C)cc(-n2ccn(Cc3ccc(F)cc3)c(=O)c2=O)c1	71% (inactive)
CCOC(=O)CSc1nc2sc3c(c2c(=O)n1-c1ccc(OC)cc1)CC(C(C)C)OC3 (centres undefined)	73% (inactive)
O=C(NCCc1ccc(Cl)cc1)c1ccc2c(c1)N(Cc1ccccc1)C(=O)CS2	25% (active)
CCC(C)c1ccc(NC(=O)CSc2nncn2N)cc1 (centres undefined)	76% (inactive)
O=C(CSc1ncc2c(n1)-c1ccccc1N(Cc1ccccc1)S2(=O)=O)Nc1ccccc1	-5% (active)
COc1cccc(-c2nc(S(=O)(=O)c3ccccc3)c(N3CCCCC3)o2)c1	61% (inactive)
COc1ccc(S(=O)(=O)N2CCC(C(=O)Nc3ccc(Oc4ccccc4)cc3)CC2)cc1	72% (inactive)
O=C(NCCCN1CCN(c2ccccc2F)CC1)C1COc2ccccc2C1 (centres undefined)	92% (inactive)
Cc1ccc(CNC(=O)C(C)n2c(=O)cc(C(F)(F)F)c3c(C)nn(C)c32)cc1 (centres undefined)	67% (inactive)
CC1=Nc2cc(C(=O)NC3CCCC3)ccc2Sc2ccc(Br)cc21	57% (inactive)
CC1=C(c2ccc(Cl)cc2)S(=O)(=O)N=C1N1CCC(C(=O)NCCc2ccco2)CC1	81% (inactive)
Cc1cccc(N2CCN(C(c3ccccc3)c3nnc(-c4ccccc4F)o3)CC2)c1C (centres undefined)	58% (inactive)
Cc1ccc(CSc2c(C)cnc3c2c(=O)n(C)c(=O)n3C)cc1	78% (inactive)
Cc1ccc(-c2nc(N3CCN(c4ccccc4Cl)CC3)c3ccccc3n2)cc1	52% (inactive)
O=C(CS(=O)(=O)Cc1ccccc1)Nc1ccc2c(c1)OCO2	69% (inactive)
Cc1ccccc1-c1nc2cc(NC(=O)Cc3ccc(Cl)cc3)ccc2o1	66% (inactive)
CCc1c(C)c(C#N)c2nc3ccccc3n2c1Nc1cccc(C(F)(F)F)c1	39% (active)
CCCCN(C)S(=O)(=O)c1cc(-c2cc(C)no2)ccc1C	84% (inactive)
COc1ccc2c(c1)-c1nc(NC(=O)c3cccc(Br)c3)sc1CC2	51% (inactive)
CS(=O)(=O)c1ccccc1-c1nnc(NC(=O)c2ccc3c(c2)OCCO3)o1	-4% (active)
O=C1CCCC/C1=N\Nc1ccc(N2CCCCC2)cc1	90% (inactive)
Cc1ccc(NC(=O)CN2C=NS(=O)(=O)c3ccccc32)c(C)c1	99% (inactive)
COc1ccccc1N1CCN(S(=O)(=O)CCNC(=O)COc2ccccc2F)CC1	83% (inactive)
Cc1ccccc1CCNC(=O)c1ccc2c(c1)nc1n2CCOC1	84% (inactive)
CCOC(=O)CN(Cc1ccccc1)C(C(=O)NC1CCCCC1)c1ccc(C)cc1 (centres undefined)	-3% (active)

SMILES	survival
CCC1CCCCN1C1CC(=O)N(c2ccc(NC(C)=O)cc2)C1=O (centres undefined)	96% (inactive)
COCCn1c(SCC(=O)c2c[nH]c3ccccc23)nc2cc(C(=O)NCC(C)C)ccc2c1=O	100% (inactive)
COc1cc(C(=O)NCC(c2ccco2)S(=O)(=O)c2cccs2)cc(OC)c1OC (centres undefined)	91% (inactive)
COc1ccc(NC(=O)NC2COc3ccccc3C2)c(OC)c1 (centres undefined)	98% (inactive)
COc1ccc(NC(=O)c2[nH]nc3c2CSc2ccccc2-3)c(OC)c1	49% (inactive)
CCOc1cc(C(=O)Nc2ccc3oc(-c4ccc(CC)cc4)nc3c2)cc(OCC)c1OCC	41% (active)
COc1cccc(CNC(=O)c2ccc3c(c2)N(C)C(=O)C2CCCCN32)c1 (centres undefined)	72% (inactive)
Cc1ccc(-c2nc3ncccc3o2)cc1NC(=O)c1ccc(-c2cccc(Cl)c2C)o1	56% (inactive)
O=C(Nc1ccccc1F)C(c1ccccc1)N1Cc2ccccc2C1=O (centres undefined)	72% (inactive)
Cc1ccc(C(=O)c2sc(Nc3ccccc3F)c(S(=O)(=O)c3ccccc3)c2N)c(C)c1	74% (inactive)
Oc1ccccc1-c1nc(/C=C/c2ccc(F)cc2)nn1-c1ccccc1	26% (active)
Cc1[nH]c2ccccc2c1C1(O)C(=O)Nc2ccc(Cl)cc21 (centres undefined)	66% (inactive)
COc1cccc(-c2nnc(SCC(=O)N3c4ccccc4Sc4ccccc43)o2)c1	35% (active)
O=C(CSc1nc2c(oc3ccccc32)c(=O)n1-c1ccccc1)Nc1ccccc1F	66% (inactive)
Cc1ccccc1NC(=O)c1ccc(N(Cc2ccccc2)S(C)(=O)=O)cc1	66% (inactive)
CC(C)(C)C(=O)Nc1ccc(-c2nc3ccc(NC(=O)C(C)(C)C)cc3[nH]2)cc1	105% (inactive)
Cc1ccc(N2CC(NC(=O)C3CCCC3)CC2=O)cc1C (centres undefined)	103% (inactive)
Cc1cc(C)cc(NC(=O)CSc2nc(-c3ccccc3)nn2C(=O)c2ccco2)c1	110% (inactive)
Cc1ccc(C(=O)N(Cc2ccco2)Cc2ccco2)cc1	61% (inactive)
COc1cc(Cl)c(C)cc1NC(=O)c1cc(S(=O)(=O)N2CCCC2)ccc1F	37% (active)
COc1ccc(-n2ccnc(NCc3ccc(C)cc3)c2=O)cc1OC	94% (inactive)
COc1cccc(OC)c1C(=O)NCCc1sc(-c2cccc(F)c2)nc1C	69% (inactive)
O=C(Nc1ccc(N2CCOCC2)c(C(=O)O)c1)c1ccc(Br)cc1	8% (active)
COc1ccc(Cl)cc1C(=O)Nc1ccc2nc(Nc3cccc(Cl)c3)cc(C)c2c1	93% (inactive)
O=C(CCC(=O)N1CC2CCCN2c2ccccc21)NCc1ccccc1 (centres undefined)	74% (inactive)

SMILES	survival
COc1cc(OC)c(NC(=O)c2sc3nc4n(c(=O)c3c2C)CCCC4)cc1Cl	64% (inactive)
COc1ccc(Br)cc1CNC(=O)CCSCc1ccc(C)cc1	81% (inactive)
CC1CCC(C(=O)NC(C(=O)OCC(=O)c2ccccc2)C(C)C)CC1 (centres undefined)	75% (inactive)
O=C(Nc1ccc(F)cc1F)C1CCN(C(=O)c2cnn(-c3ccccc3)c2-n2cccc2)CC1	106% (inactive)
CCN(CC)C(=O)CSc1nc(-c2ccccc2F)nc2c1Cc1c(CO)cnc(C)c1O2	101% (inactive)
Cc1ccccc1NC(=O)CSc1nc2ccc(NC(=O)c3cccs3)cc2s1	91% (inactive)
COc1ccc(Cl)cc1NC(=O)c1ccc2nc(Cc3ccccc3)oc2c1	101% (inactive)
CC(C)(C)n1nnnc1CN1CCC(NC(=O)Nc2ccc(F)cc2)CC1	102% (inactive)
CCOC(=O)C1CCC(CN(Cc2ccc(OC)cc2)S(=O)(=O)c2ccc(F)c(C(=O)Nc3c(C)cccc3C)c2)CC1 (centres undefined)	83% (inactive)
CCOC(=O)c1c(C)[nH]c(C)c1S(=O)(=O)N1CCCC(C(=O)NCc2cccc(C)c2)C1 (centres undefined)	88% (inactive)
O=C(c1ccc2c(c1)OCO2)c1cn(Cc2ccc(F)cc2)c2ccccc2c1=O	68% (inactive)
O=C(CCC(=O)N1CC2CCCN2c2ccccc21)NCc1ccc(F)cc1 (centres undefined)	0% (active)
COc1cccc2sc(N3CCN(C(=O)CCS(=O)(=O)c4ccc(F)cc4)CC3)nc12	66% (inactive)
Nc1nc(=S)[nH]c2c1C1(CCCC1)Cc1ccccc1-2	99% (inactive)
COc1ccccc1N(CC(=O)NCCSc1ccccc1)S(=O)(=O)c1ccc(C)cc1	62% (inactive)
CN1CCN(C(=O)c2ccc(N(C)S(C)(=O)=O)cc2)CC1	107% (inactive)
O=C(c1ccco1)c1cn(CCOc2ccc(F)cc2)c2ccccc12	99% (inactive)
O=C(Nc1nnc(S(=O)(=O)N2CCCCC2)s1)c1ccccc1Br	61% (inactive)
C=CCNC1CCS(=O)(=O)C1 (centres undefined)	98% (inactive)
COCCCn1c(SCC(=O)Nc2ccc(F)cc2)nc2c(sc3ccccc32)c1=O	81% (inactive)
COc1ccc(C(=O)Nc2ccc3nc(N4CCC(C)CC4)cc(C)c3c2)cc1	56% (inactive)
CCC(=O)Nc1ccccc1-c1nc2ccccc2n(Cc2cccc(Br)c2)c1=O	49% (inactive)
Cc1ccc(Cl)cc1NC(=O)CN1C(=O)CSc2ccc(S(=O)(=O)N3CCCC3)cc21	97% (inactive)
COc1cc(N2C(=O)CSC23C(=O)N(C)c2ccccc23)cc(OC)c1OC (centres undefined)	66% (inactive)
CCOC(=O)c1ccc(NC(=O)Cn2c(=O)cc(C)c3c(C)nn(-c4ccc(CC)cc4)c32)cc1	71% (inactive)

SMILES	survival
CCc1ccc(NS(=O)(=O)c2ccc3[nH]cc(C(=O)NC4CCCC4)c(=O)c3c2)cc1	8% (active)
CCN(c1cccc(C)c1)S(=O)(=O)c1nnc(NC(=O)c2cccs2)s1	21% (active)
CCCN1C(=O)C(Cc2nc3ccccc3c(=O)n2-c2ccccc2)c2cc(C)ccc21 (centres undefined)	68% (inactive)
CCc1nn(CCCC(=O)N2CCN(c3ccc(OC)cc3)CC2)c(=O)c2cc3occc3n12	87% (inactive)
COc1ccc(Cl)cc1NC(=O)Cn1ncc2c3ccccc3n(Cc3ccccc3)c2c1=O	125% (inactive)
CCc1cccc(NC(=O)CSc2nc3ccccc3nc2N2CCCCC2)c1	-6% (active)
CC(C)(C)C(=O)CNS(=O)(=O)c1ccc(S(=O)(=O)NC2CCCCC2)cc1	79% (inactive)
N#CCSc1nc(N)cc(N)n1	52% (active)
CCC(=O)Nc1cccc(OCc2cc(=O)n3cc(C)ccc3n2)c1	55% (inactive)
O=C1CN(C(=O)C2CCCCC2)C(c2ccccc2)c2cc(F)ccc2N1 (centres undefined)	70% (inactive)
COc1cc(CNc2ccc3[nH]c(=O)[nH]c3c2)cc(Cl)c1OCc1ccc(F)cc1	76% (inactive)
CCn1cc(C(=O)OCC(=O)Nc2ccc(C)c(Cl)c2)c(=O)c2ccc(C)nc21	63% (active)
O=C(Nc1ccccc1C(F)(F)F)c1cc(-c2ccc3c(c2)OCCO3)on1	117% (inactive)
Cc1cc(C)c(OCC(=O)N(Cc2ccc(N(C)C)cc2)Cc2ccco2)c(C)c1	49% (inactive)
Nc1ccc2oc(-c3ccccc3Br)nc2c1	87% (inactive) and 39% (active)
COc1ccccc1-c1cc(C(=O)N2CCCCC2C)no1 (centres undefined)	11% (active)
COCCCNC(=O)c1cc2c(=O)oc3ccc(C)cc3c2s1	68% (inactive)
COc1ccccc1CNC(=O)CCc1c(C)nc2c(c(C)nn2-c2ccc(C)c(C)c2)c1C	69% (inactive)
CC(C)c1ccc(OCC(=O)N(Cc2ccc(N(C)C)cc2)C2CCS(=O)(=O)C2)cc1 (centres undefined)	43% (active)
CCN(CCCNC(=O)Cn1ncc2c([nH]c3ccc(C)cc32)c1=O)c1ccccc1	115% (inactive)
Cc1ccc(CNC(=O)CSc2c(C(C)C)cnc3c2c(=O)n(C)c(=O)n3C)cc1	85% (inactive)
Cc1ccc(Nc2c3c(nc4nc(-c5cccs5)nn24)CCCC3)cc1F	20% (active)
CS(=O)(=O)N1CCc2cc(C(=O)Nc3ccc(S(N)(=O)=O)cc3)ccc21	48% (inactive)
COc1ccccc1C(=O)Nc1nnc(S(=O)(=O)N(C)c2ccc(Cl)cc2)s1	95% (inactive)
